Laboratory results as given in PubChem BioAssay (NCATS).
Several values for one entry are separate records, joined by “and”; a condition that tells them apart may be missing. Identical values can stand only once. Results filed as inconclusive are left out. Where a call stands in place of a potency, no number is given. A structure can be active in one record and inactive in another. Activity calls are given as the source filed them. The call rests on the fitted dose curve; in most records, active means well fitted curve in the direction sought with a large enough effect; inconclusive means small, poorly fitted or top-dose-only effect, or another doubt; inactive means no such curve, though single readings can be large; an effect the other way counts as inactive or inconclusive.

Assays:
[1] = Viability qHTS for spleen associated tyrosine kinase inhibitor (SYKi) naive MV4-11 cells (AID 1963823); conditions: MV4-11 AML viability, CellTiter-Glo luminescence, 72 h; series mostly up to 45 µM; further: nearly all actives have a fitted effect of over 40% in size
Method in brief: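 qHTS, SYK inhibitor-naive MV4-11; 500 cells/well; 72 hr compound exposure, 37 C; CellTiter-Glo added, 10 min RT; luminescence read.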

[2] = Viability qHTS for spleen associated tyrosine kinase inhibitor (SYKi) drug resistant MV4-11 cells (AID 1963824); conditions: SYKi-resistant MV4-11 viability, CellTiter-Glo, 72 h; series mostly up to 45 µM; further: nearly all actives have a fitted effect of over 35% in size
Method in brief: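 CellTiter-Glo luminescence, read 10 min after reagent addition, reports viability after a 72 hr compound exposure. Cells are an MV4-11 line made resistant to SYK inhibition, seeded at 500 per well onto compound-containing plates.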

[3] = Cellular viability qHTS for adrenocortical cancer (ACC) cell line SW-13 (AID 1963989); conditions: SW-13 ACC cells viability, CellTiter-Glo, 48 h; activity (max response): stronger effect = lower value; further: nearly all actives have a fitted effect of over 65% in size;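 on activity (max response): cells grown in serum-free medium with ITS supplement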
Method in brief: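 Luminescent ATP read-out (CellTiter-Glo, 20 min at room temperature) measured metabolically competent SW-13 cells after 48 h compound treatment. Final concentrations spanned up to 46 uM; bortezomib served as positive control.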

[4] = Cellular viability qHTS for adrenocortical cancer (ACC) cell line NCI-H295R (AID 1963990); conditions: CellTiter-Glo ATP luminescence, 48 h; series mostly up to 46.1 µM; further: nearly all actives have a fitted effect of over 60% in size
Method in brief: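 IC50 and maximal efficacy derive from four-parameter logistic modelling of titration curves, with reads scaled between DMSO-only wells (0%) and doxorubicin hydrochloride (100% inhibition). Compounds spanned up to 46 uM over 48 h.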
Potency means the concentration at half of the fitted maximal effect.

Row | SMILES | Potency [1] | Potency [2] | activity (max response) [3] | Potency [4] | Potency [3]
1 | CC(COc1ccccc1)NC(C)C(O)c1ccc(O)cc1 (stereo not given) | inactive | inactive | 3.43% (inactive) | inactive | 
2 | CC(C)COC(=O)c1ccc(N)cc1 | inactive | inactive | 4.68% (inactive) | inactive | 
3 | CCc1cc2c(cc1N1CCC(N3CCOCC3)CC1)C(C)(C)c1[nH]c3cc(C#N)ccc3c1C2=O | 0.178 µM (active) | 0.632 µM (active) | -11.5% (inactive) | inactive | 
4 | CCCCC(CC)CNC(=O)CC(C)OC(=O)CCC(=O)O (stereo not given) | inactive | inactive | -6.84% (inactive) | inactive | 
5 | O=[N+]([O-])c1ccc(-c2nc(-c3ccc(F)cc3)c(-c3ccncc3)[nH]2)cc1 | 14.8 µM (active) and 5.17 µM (active) | inactive and 9.34 µM (active) and 2.06 µM (active) | -1.63% (inactive) | inactive | 
6 | NC(=O)NNc1ccccc1 | inactive | inactive | -10.9% (inactive) | inactive | 
7 | CCCc1c2oc(C(=O)O)cc(=O)c2cc2c(=O)cc(C(=O)O)n(CC)c12 | inactive | inactive | -2.58% (inactive) | inactive | 
8 | C[C@]12C=CC(=O)C=C1CC[C@@H]1[C@@H]2[C@@H](O)C[C@@]2(C)[C@H]1CC[C@]2(O)C(=O)CO | inactive | inactive | -7.97% (inactive) and -0.878% (inactive) | inactive | 
9 | O=C(O)/C=C(\CC(=O)O)C(=O)O | inactive | inactive | 7.17% (inactive) | inactive | 
10 | CCCCC1=NC2(CCCC2)C(=O)N1Cc1ccc(-c2ccccc2-c2nn[nH]n2)cc1 | inactive | inactive | 8.5% (inactive) | inactive | 
11 | C[C@@H]1CC(=O)Nc2cccc(-c3ccc4c(c3)c(-c3cnn(C)c3)nn4C)c2N1 | 2.09 µM (active) | 1.32 µM (active) | -3.66% (inactive) | inactive | 
12 | C=CCn1c(=O)n([C@@H]2O[C@H](CO)[C@@H](O)[C@H]2O)c2nc(N)[nH]c(=O)c21 | inactive | inactive | 10.8% (inactive) | inactive | 
13 | COC(=O)/C=C/C(=O)OC | inactive | inactive | -9.41% (inactive) | inactive | 
14 | COc1cc(C=C2CCC/C(=C\c3ccc(O)c(OC)c3)C2=O)ccc1O | 3.76 µM (active) | 3.35 µM (active) |  | 7.31 µM (active) | 4.61 µM (active)
15 | NC[C@@](O)(c1ccc(Cl)cc1)c1ccc(-c2cn[nH]c2)cc1 | 2.06 µM (active) and 3.32 µM (active) | 3.26 µM (active) and 6.61 µM (active) |  | 10 µM (active) | 12.6 µM (active)
16 | CC(=O)OCC1=C(C(=O)O)N2C(=O)[C@@H](NC(=O)Cc3cccs3)[C@H]2SC1 | inactive | inactive | 10.2% (inactive) | inactive | 
17 | O=C(CCOCCOCCOCCOCCC(=O)Nc1c(I)cc(I)c(C(=O)O)c1I)Nc1c(I)cc(I)c(C(=O)O)c1I | inactive | inactive | 6.37% (inactive) | inactive | 
18 | CCN[C@H]1CN(CCCOC)S(=O)(=O)c2sc(S(N)(=O)=O)cc21 | inactive | inactive | 7.66% (inactive) | inactive | 
19 | COc1ccc(CNc2nc(N(CCO)CCO)nc3c2ncn3C(C)C)cc1 | 4.11 µM (active) | 5.8 µM (active) |  | 15.8 µM (active) | 8.91 µM (active)
20 | Cc1c(-c2ccccc2)oc2c(C(=O)OCCN3CCCCC3)cccc2c1=O | inactive | inactive | -7.2% (inactive) | inactive | 
21 | C[C@H]1COCCN1c1cc(C2(S(=O)(=O)C3CC3)CC2)nc(-c2ccc(NC(=S)NCCO)cc2)n1 | 0.0184 µM (active) | 0.0731 µM (active) |  | 1.12 µM (active) | 0.316 µM (active)
22 | Cc1ccc(S(=O)(=O)NC(=O)NN2CCCCCC2)cc1 | inactive | inactive | -2.59% (inactive) | inactive | 
23 | Cc1cc(I)ccc1Nc1c(C(=O)NOCC2CC2)cc(F)c(F)c1F | 2.31 µM (active) | 2.59 µM (active) |  | 3.98 µM (active) | 3.16 µM (active)
24 | C[C@]12C[C@H](O)[C@H]3[C@@H](CCC4=CC(=O)CC[C@@]43C)[C@@H]1CC[C@@H]2C(=O)CO | inactive | inactive | 4.71% (inactive) | inactive | 
25 | CNC(=O)c1cccc2cc(Oc3ccnc4cc(OCC5(N)CC5)c(OC)cc34)ccc12 | 13 µM (active) | 14.8 µM (active) and 20.6 µM (active) |  | 22.4 µM (active) | 28.2 µM (active)
